The panel holds about 79,000 compounds, 15% with a hit somewhere; the sample as a whole holds those more often. Activity calls are given as the source filed them. No stated cut-off is given here; in the data, active means growth inhibition above about 70%; inactive means the rest.
Assays:
[1] = NCI Yeast Anticancer Drug Screen. Data for the rad52 strain (AID 147);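 further: 0% = growth of vehicle-treated control cultures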; details: S. cerevisiae rad52 mutant growth inhibition, hits give high values
Method in brief: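 Genetically altered yeast (DNA damage repair defect) treated with compound; inhibition calculated relative to vehicle.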

[2] = NCI Yeast Anticancer Drug Screen. Data for the wt1 strain (AID 149);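 further: 0% = growth of vehicle-treated wt1 cultures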; details: S. cerevisiae wt1 strain (SPY 50644) growth inhibition, hits give high values
Method in brief: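 wt1 strain grown with compound or vehicle; inhibition taken from the growth difference.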

[3] = NCI Yeast Anticancer Drug Screen. Data for the rad50EPP+ strain (AID 151);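 further: 0% = growth of vehicle-treated control cultures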; details: S. cerevisiae rad50 mutant strain, hits give high values
Method in brief: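 Strain rad50EPP+; compound exposure; % growth inhibition vs vehicle.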

[4] = NCI Yeast Anticancer Drug Screen. Data for the rad50 strain (AID 155);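 further: 0% = growth of vehicle-only cultures of the same strain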; details: S. cerevisiae rad50 strain growth inhibition, hits give high values
Method in brief: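 DNA repair mutant yeast, compound exposure, growth read-out; inhibition is taken relative to vehicle.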

[5] = NCI Yeast Anticancer Drug Screen. Data for the mec2-1 strain (AID 157); details: S. cerevisiae mec2-1 strain, hits give high values
Method in brief: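 Cells of the genetically defined mec2-1 yeast strain are incubated with test compound. Inhibition of growth is calculated against vehicle-treated controls.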

[6] = NCI Yeast Anticancer Drug Screen. Data for the rad14 strain (AID 159);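 further: 0% = growth of vehicle-treated control cultures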; details: S. cerevisiae rad14 strain growth inhibition, hits give high values
Method in brief: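 DNA repair-defective yeast, compound-exposed; % growth inhibition derived by comparison with vehicle-treated controls.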

[7] = NCI Yeast Anticancer Drug Screen. Data for the sgs1 mgt1 strain (AID 161);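 further: 0% = growth of cultures given vehicle only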; details: S. cerevisiae sgs1 mgt1 strain, hits give high values
Method in brief: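 Genetically altered yeast, compound exposure, growth inhibition relative to vehicle.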

[8] = NCI Yeast Anticancer Drug Screen. Data for the cln2 rad14 strain (AID 165);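 further: 0% = growth equal to vehicle treated cultures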; details: S. cerevisiae cln2 rad14 strain, hits give high values
Method in brief: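 The screen exposed genetically defined yeast (cln2 rad14) to test compounds and scored growth inhibition relative to vehicle-treated controls.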

[9] = NCI Yeast Anticancer Drug Screen. Data for the bub3 strain (AID 167); details: S. cerevisiae bub3 mutant strain, hits give high values
Method in brief: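 In this screen, a yeast mutant lacking normal mitotic checkpoint function is challenged with compound. Relative growth versus vehicle gives the inhibition value.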

[10] = NCI Yeast Anticancer Drug Screen. Data for the wt2 strain (AID 169);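 further: 0% = growth of vehicle-treated yeast cultures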; details: S. cerevisiae wt2 strain growth inhibition, hits give high values
Method in brief: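 Steps: yeast strain treated with compound; growth recorded; inhibition calculated relative to cultures given vehicle alone.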

[11] = NCI Yeast Anticancer Drug Screen. Data for the mlh1 strain (AID 171);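 further: 0% = growth of vehicle-treated control cultures of the same strain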; details: S. cerevisiae mlh1 strain growth inhibition, hits give high values
Method in brief: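 Yeast screen: mutant strain plus compound, growth scored against vehicle control wells.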

[12] = NCI Yeast Anticancer Drug Screen. Data for the sgs1 strain (AID 173);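 further: 0% = growth of vehicle-only control cultures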; details: S. cerevisiae sgs1 mutant, hits give high values
Method in brief: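 Inhibition of yeast growth served as the measure. The mutant strain was treated with each compound, and growth was normalised to cultures receiving vehicle alone.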

[13] = NCI Yeast Anticancer Drug Screen. Data for the mlh1 rad18 strain (AID 175); details: S. cerevisiae mlh1 rad18 strain growth inhibition, hits give high values
Method in brief: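 Compound-treated yeast growth, normalised to vehicle controls. Strain bears defined DNA repair mutations.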

[14] = NCI Yeast Anticancer Drug Screen. Data for the rad18 strain (AID 177); details: S. cerevisiae rad18 mutant growth inhibition, hits give high values
Method in brief: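 Inhibition values reflect reduced yeast growth compared with vehicle-treated controls, using a strain engineered with a DNA damage repair defect.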

[15] = at 5.0 µM (retest, dose inferred, filed as 0.5)
[16] = at 50.0 µM (retest, dose inferred, filed as 5.0)

Measured: growth inhibition

N#C/C(=C\c1ccccc1)c1ccccc1F
inactive: [1]; at 1.2 µM -1% | [1]; at 3.7 µM -3% | [1]; at 11.0 µM -2% | [1]; at 33.0 µM -1% | [1]; at 100.0 µM 3% | [2]; at 1.2 µM 1% | [2]; at 3.7 µM 1% | [2]; at 11.0 µM 2% | [2]; at 33.0 µM 1% | [2]; at 100.0 µM 1% | [3]; at 1.2 µM 2% | [3]; at 3.7 µM 2% | [3]; at 11.0 µM 9% | [3]; at 33.0 µM 16% | [3]; at 100.0 µM 21% | [4]; at 1.2 µM -4% | [4]; at 3.7 µM 3% | [4]; [15] 6% | [4]; at 11.0 µM -2% | [4]; at 33.0 µM 2% | [4]; at 50.0 µM 44.1% | [4]; at 100.0 µM 10% | [5]; at 1.2 µM 2% | [5]; at 3.7 µM 0% | [5]; [15] -11% | [5]; at 11.0 µM 4% | [5]; at 33.0 µM -4% | [5]; [16] 69% | [5]; at 50.0 µM 41.7% | [5]; at 100.0 µM -4% | [6]; at 1.2 µM -2% | [6]; at 3.7 µM -1% | [6]; at 11.0 µM 1% | [6]; at 33.0 µM 1% | [6]; at 100.0 µM 5% | [7]; [15] -8% | [7]; at 50.0 µM 45.9% | [8]; [15] -10% | [8]; [16] 17% | [8]; at 50.0 µM 6.15% | [9]; at 1.2 µM -31% | [9]; at 3.7 µM -21% | [9]; [15] -17% | [9]; at 11.0 µM -6% | [9]; at 33.0 µM -10% | [9]; at 50.0 µM 34.9% | [9]; at 100.0 µM -7% | [10]; at 1.2 µM -3% | [10]; at 3.7 µM -2% | [10]; at 11.0 µM -1% | [10]; at 33.0 µM -1% | [10]; at 100.0 µM 4% | [11]; at 1.2 µM -1% | [11]; at 3.7 µM 2% | [11]; at 11.0 µM 0% | [11]; at 33.0 µM -6% | [11]; at 100.0 µM 10% | [12]; at 1.2 µM -1% | [12]; at 3.7 µM -1% | [12]; at 11.0 µM 1% | [12]; at 33.0 µM 1% | [12]; at 100.0 µM 2% | [13]; [15] 22% | [13]; at 50.0 µM 67% | [14]; at 1.2 µM -2% | [14]; at 3.7 µM -5% | [14]; at 11.0 µM -7% | [14]; at 33.0 µM -14% | [14]; at 100.0 µM -15%
active: [4]; [16] 89% | [7]; [16] 90% | [9]; [16] 88% | [13]; [16] 96%
